Pf apPOL inh: Pf-apPOL inhibitors, biochemical, fluorescence; AID 1794808, 2022; Plasmodium falciparum apicoplast DNA polymerase (apPOL); hit rate 0.25% among 210,000; Recombinant Pf-apPOL, molecular beacon fluorescence, 1.5 h; inhibition, % at 10 µM
mHTT CaM bind: mutant huntingtin-calmodulin interaction inhibitors – biochemical, AlphaScreen, primary screen | P42858 | AlphaScreen His-mHTT/GST-CaM binding, luminescence | inhibition, % at 15 µM | hit rate 3.6% among 190,000 | AID 1671202, 2021;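 note: 0% = both proteins with DMSO and 100% = one protein alone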
Target sequence (P42858 whole entry, looked up, stated change not applied): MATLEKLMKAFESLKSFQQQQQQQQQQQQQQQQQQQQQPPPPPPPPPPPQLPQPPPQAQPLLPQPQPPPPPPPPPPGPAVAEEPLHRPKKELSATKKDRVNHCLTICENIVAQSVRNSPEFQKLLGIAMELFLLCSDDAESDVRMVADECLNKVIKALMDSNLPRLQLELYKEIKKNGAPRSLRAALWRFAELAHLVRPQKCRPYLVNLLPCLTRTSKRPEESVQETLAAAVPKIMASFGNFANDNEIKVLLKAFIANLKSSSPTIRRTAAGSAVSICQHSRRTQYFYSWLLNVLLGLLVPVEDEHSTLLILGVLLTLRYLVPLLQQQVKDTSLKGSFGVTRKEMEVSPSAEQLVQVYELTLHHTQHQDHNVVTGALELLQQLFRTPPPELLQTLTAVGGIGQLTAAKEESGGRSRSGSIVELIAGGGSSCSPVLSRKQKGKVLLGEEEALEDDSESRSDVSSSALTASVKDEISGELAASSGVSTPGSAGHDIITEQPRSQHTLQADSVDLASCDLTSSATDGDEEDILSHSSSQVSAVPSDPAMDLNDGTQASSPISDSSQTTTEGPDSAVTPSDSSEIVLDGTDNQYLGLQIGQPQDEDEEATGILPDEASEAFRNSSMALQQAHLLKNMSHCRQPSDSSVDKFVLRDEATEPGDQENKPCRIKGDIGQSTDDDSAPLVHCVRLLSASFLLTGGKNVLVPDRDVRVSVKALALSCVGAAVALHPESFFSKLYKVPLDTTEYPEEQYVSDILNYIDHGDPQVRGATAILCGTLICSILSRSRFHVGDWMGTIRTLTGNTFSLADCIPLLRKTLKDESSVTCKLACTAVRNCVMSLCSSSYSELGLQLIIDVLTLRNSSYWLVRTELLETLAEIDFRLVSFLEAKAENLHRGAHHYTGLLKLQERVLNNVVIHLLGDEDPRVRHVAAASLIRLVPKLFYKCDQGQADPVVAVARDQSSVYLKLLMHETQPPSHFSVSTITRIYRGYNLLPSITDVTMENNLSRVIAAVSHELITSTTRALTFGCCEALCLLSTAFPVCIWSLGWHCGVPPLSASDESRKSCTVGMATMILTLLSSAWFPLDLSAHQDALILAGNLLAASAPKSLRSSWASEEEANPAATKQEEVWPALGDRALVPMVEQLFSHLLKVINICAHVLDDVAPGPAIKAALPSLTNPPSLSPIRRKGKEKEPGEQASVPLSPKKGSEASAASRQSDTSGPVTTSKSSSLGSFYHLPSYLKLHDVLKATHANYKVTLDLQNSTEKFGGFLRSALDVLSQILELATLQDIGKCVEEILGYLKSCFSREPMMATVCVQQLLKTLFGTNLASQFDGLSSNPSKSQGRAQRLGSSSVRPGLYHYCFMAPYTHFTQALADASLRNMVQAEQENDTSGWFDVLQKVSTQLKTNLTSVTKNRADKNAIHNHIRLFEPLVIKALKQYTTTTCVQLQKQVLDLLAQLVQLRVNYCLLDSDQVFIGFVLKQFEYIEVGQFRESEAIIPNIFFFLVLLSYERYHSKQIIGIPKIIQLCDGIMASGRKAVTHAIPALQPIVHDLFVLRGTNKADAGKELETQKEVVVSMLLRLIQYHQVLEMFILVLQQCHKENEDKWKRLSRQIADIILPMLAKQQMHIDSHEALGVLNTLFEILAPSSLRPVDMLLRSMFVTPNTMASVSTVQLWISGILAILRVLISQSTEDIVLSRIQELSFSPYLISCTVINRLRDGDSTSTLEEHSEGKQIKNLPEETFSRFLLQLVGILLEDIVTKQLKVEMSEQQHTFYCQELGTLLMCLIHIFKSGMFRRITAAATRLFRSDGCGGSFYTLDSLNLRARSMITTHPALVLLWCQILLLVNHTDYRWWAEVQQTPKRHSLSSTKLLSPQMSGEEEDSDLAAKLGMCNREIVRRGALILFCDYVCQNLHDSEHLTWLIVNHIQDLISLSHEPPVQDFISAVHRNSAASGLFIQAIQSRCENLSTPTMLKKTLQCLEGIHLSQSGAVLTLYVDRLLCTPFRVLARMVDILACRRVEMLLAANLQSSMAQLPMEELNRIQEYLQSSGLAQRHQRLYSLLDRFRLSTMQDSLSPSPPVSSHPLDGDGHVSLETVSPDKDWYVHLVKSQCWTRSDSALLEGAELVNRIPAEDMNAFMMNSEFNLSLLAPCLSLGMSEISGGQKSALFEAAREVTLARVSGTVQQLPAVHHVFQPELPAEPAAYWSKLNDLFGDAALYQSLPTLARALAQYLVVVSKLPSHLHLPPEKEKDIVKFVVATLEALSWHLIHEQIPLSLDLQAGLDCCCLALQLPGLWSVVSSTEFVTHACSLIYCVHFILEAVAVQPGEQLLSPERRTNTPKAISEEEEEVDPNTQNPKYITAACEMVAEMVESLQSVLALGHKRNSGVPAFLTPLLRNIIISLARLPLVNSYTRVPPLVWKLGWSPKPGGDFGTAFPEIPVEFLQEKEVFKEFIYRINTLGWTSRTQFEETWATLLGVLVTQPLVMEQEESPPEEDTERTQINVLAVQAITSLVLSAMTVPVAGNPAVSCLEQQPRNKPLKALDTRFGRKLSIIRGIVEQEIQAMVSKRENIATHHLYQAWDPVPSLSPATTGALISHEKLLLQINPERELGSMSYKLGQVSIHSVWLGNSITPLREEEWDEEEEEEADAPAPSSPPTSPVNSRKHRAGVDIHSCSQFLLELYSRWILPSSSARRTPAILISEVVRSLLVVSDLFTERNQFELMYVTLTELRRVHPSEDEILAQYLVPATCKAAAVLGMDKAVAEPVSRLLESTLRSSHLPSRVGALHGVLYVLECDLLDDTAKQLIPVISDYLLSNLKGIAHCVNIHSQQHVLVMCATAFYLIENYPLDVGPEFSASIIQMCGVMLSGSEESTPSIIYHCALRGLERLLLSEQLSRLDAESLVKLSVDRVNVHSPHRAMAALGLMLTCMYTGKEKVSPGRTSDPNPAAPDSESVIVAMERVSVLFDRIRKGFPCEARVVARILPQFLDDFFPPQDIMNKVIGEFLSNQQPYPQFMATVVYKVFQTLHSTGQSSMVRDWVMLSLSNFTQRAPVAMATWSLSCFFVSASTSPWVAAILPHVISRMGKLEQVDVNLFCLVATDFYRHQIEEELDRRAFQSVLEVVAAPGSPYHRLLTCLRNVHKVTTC
Active calls of the source: *; ! = not confirmed by another sample. Only a selection was taken, and hits are over-represented in it overall. Cut-off read from the data, not from the text of the source: active = inhibition above about 50%; inactive = the rest.

`O=C(Nc1cc(Cl)c(Cl)cc1Cl)c1cnc2n(c1=O)CCS2` gave Pf apPOL inh 3 and mHTT CaM bind 6.
`O=[N+]([O-])c1ccc(C2SCCN2S(=O)(=O)c2ccc(-c3ccccc3)cc2)cc1` (centres undefined) gave Pf apPOL inh -6 and mHTT CaM bind 3.
COc1ccccc1C(=O)Nc1cnc(N2CCCC2)nc1 was read as Pf apPOL inh -2 and mHTT CaM bind -3.
Screening Clc1ccc(CN2CCc3nc(Nc4ccc5c(c4)OCCO5)ncc3C2)cc1 returned Pf apPOL inh -1 and mHTT CaM bind 77*.
Screening CC(=O)N1N=C(c2c(-c3ccccc3)c3cc(Br)ccc3[nH]c2=O)CC1c1ccco1 (centres undefined) returned Pf apPOL inh 0 and mHTT CaM bind 95*.
COCCn1ccc2cc[nH]c(=O)c21 was read as Pf apPOL inh -5 and mHTT CaM bind -6.
Screening O=C(C1CCN(c2nnc(-c3ccccc3)o2)CC1)N1CCCCC1 returned Pf apPOL inh -7 and mHTT CaM bind -2.
`O=C1NN(c2ccccc2)C(=O)/C1=C/c1cccc(OCCOc2ccc([N+](=O)[O-])cc2)c1` gave Pf apPOL inh 3 and mHTT CaM bind 27.
For O=C(Nc1ccc(Cl)cc1)c1cc(S(=O)(=O)NC2CCCCCC2)ccc1F the results were Pf apPOL inh 78* and mHTT CaM bind 22.
Screening CCCN(CCC)c1c([N+](=O)[O-])cc([N+](=O)[O-])c2cccnc12 returned Pf apPOL inh -2 and mHTT CaM bind 80*.
Screening COc1ccc(OC)c(C2C=C(c3cccc(Br)c3)Nc3nnnn32)c1 (centres undefined) returned Pf apPOL inh 9 and mHTT CaM bind 56*.
`CN(CCc1ccccn1)c1ncnc2c1CCC2` gave Pf apPOL inh -6 and mHTT CaM bind 2.
`COc1ccc(OC)c(CNC(=O)C2c3ccccc3CC(=O)N2Cc2ccccc2)c1` (centres undefined) gave Pf apPOL inh -2 and mHTT CaM bind 8.
`O=[N+]([O-])c1ccccc1CNc1ccc2cn[nH]c2c1` gave Pf apPOL inh -8 and mHTT CaM bind 59*.
For Cc1ccc2nc(/C(C#N)=C/c3ccc(-c4cc([N+](=O)[O-])ccc4O)o3)[nH]c2c1 the results were Pf apPOL inh -1 and mHTT CaM bind 56*.
For CCc1cc(C(=O)Nc2ccc(OC)c(Cl)c2)nc2ccnn12 the results were Pf apPOL inh -6 and mHTT CaM bind 3.
`COc1cccc(CNC(=O)C2(C)CCCN(S(=O)(=O)c3c(C)cc(C)cc3C)C2)c1` (centres undefined) gave Pf apPOL inh -2 and mHTT CaM bind 0.
`CN(C)/C=C1\C(=O)N(c2ccc([N+](=O)[O-])cc2)N=C1c1ccccc1` gave Pf apPOL inh 59* and mHTT CaM bind 25.
O=Cc1cc(Br)c(Sc2ccc(Cl)cc2)o1 was read as Pf apPOL inh -6 and mHTT CaM bind 61*.
Screening Cc1[nH]c2ccccc2c1SCCNC(=O)COc1ccc(Cl)cc1 returned Pf apPOL inh -9 and mHTT CaM bind 84*.
`CCN1C(=O)CCC2(CN(C)C(=O)Cc3cccc(F)c3)CCCC12` (centres undefined) gave Pf apPOL inh -2 and mHTT CaM bind -6.
`COc1ccc(-c2cnc(-c3c(O)c(C)nc4ccccc34)o2)cc1` gave Pf apPOL inh -1 and mHTT CaM bind 60*.
`CC(C)Oc1cccc(C(=O)Nc2ccc(N3CCCC3)cc2)c1` gave Pf apPOL inh -7 and mHTT CaM bind 99*.
O=C(c1ccncc1)N1CCCC2(C1)Nc1ccccc1NC2=NCc1ccccc1 (centres undefined) was read as Pf apPOL inh 0 and mHTT CaM bind 24.
For N#C/C(=C\c1ccc(-c2ccc3c(c2)C(=O)NC3=O)o1)c1nc2ncc(Br)cc2[nH]1 the results were Pf apPOL inh -5 and mHTT CaM bind 73*.
For O=C(NCCCN1CCCC1)c1cc2cn(C3CCCC3)cc2s1 the results were Pf apPOL inh 10 and mHTT CaM bind 16.
For COc1ccc(N2CCN(C(=O)c3nc(-c4cccc(F)c4)n4c3CCCCC4)CC2)cc1 the results were Pf apPOL inh 0 and mHTT CaM bind 44.
COc1ccccc1C(=O)N1CCN=C1SCc1ccccc1C was read as Pf apPOL inh -12 and mHTT CaM bind -2.
COc1ccc2cccc(NC(=O)c3c[nH]c4ccccc34)c2n1 was read as Pf apPOL inh -1 and mHTT CaM bind 58*.
For COC(=O)c1ccc(Oc2coc3c4c(ccc3c2=O)OCN(Cc2ccccn2)C4)cc1 the results were Pf apPOL inh -36 and mHTT CaM bind 100*.
CCC(=O)N1CCc2cc(C(=O)NC(C)C)ccc21 was read as Pf apPOL inh -4 and mHTT CaM bind -3.
Screening C=CCNC(=O)c1c[nH]c2ccc(S(=O)(=O)N(C)c3ccc(Cl)cc3F)cc2c1=O returned Pf apPOL inh -5 and mHTT CaM bind 7.
For COc1ccc(C(=O)NC(c2ccccc2)c2ccccc2)cc1OC the results were Pf apPOL inh -6 and mHTT CaM bind -3.
For Cc1cccc(N(CC(=O)Nc2ccccc2Cl)S(=O)(=O)c2ccccc2)c1C the results were Pf apPOL inh -8 and mHTT CaM bind -8.
Screening O=c1oc2cc3occ(-c4ccc(F)cc4)c3cc2c2c1CCCC2 returned Pf apPOL inh 3 and mHTT CaM bind -3.
`CCOc1ccc(-n2c(SCC(=O)NCC3CCCO3)nc3n[nH]c(C)c3c2=N)cc1` (centres undefined) gave Pf apPOL inh -1 and mHTT CaM bind 9.
`O=C(O)c1cc2c3c(c1)C1C=CCC1C(c1ccccc1)N3CC1CC=CC21` (centres undefined) gave Pf apPOL inh 3 and mHTT CaM bind 94*.
For c1ccc(-c2noc(-c3ccco3)n2)nc1 the results were Pf apPOL inh -12 and mHTT CaM bind 4.
Cc1ccc2c(c1)c1c(n2CC(O)Cn2nc(C)cc2C)CCCC1 (centres undefined) was read as Pf apPOL inh 3 and mHTT CaM bind 46.
O=C(Nc1ccccc1)N1CCc2c(nc3cc(-c4ccccc4Cl)[nH]n3c2=O)C1 was read as Pf apPOL inh 0 and mHTT CaM bind 43.
Screening COc1cccc2sc(N3CCc4ccccc4C3)nc12 returned Pf apPOL inh -8 and mHTT CaM bind 93*.
Screening Cc1ccc(NC(=O)c2ccc(-c3nc(-c4ccc(F)cc4)no3)cc2)nc1 returned Pf apPOL inh 0 and mHTT CaM bind -5.
`COc1ccc(C=C2Oc3c(ccc4c3CN(Cc3ccncc3)CO4)C2=O)c(OC)c1` gave Pf apPOL inh -26 and mHTT CaM bind 49.
Screening O=C(Nc1ccc(Br)cc1)c1ccc(F)c(S(=O)(=O)NCc2ccco2)c1 returned Pf apPOL inh -6 and mHTT CaM bind 15.
